Laboratory results from PubChem BioAssay AID493200 (National Center for Advancing Translational Sciences (NCATS), 2011).
Inconclusive results are not listed. A call without a number means that no potency is given here. Calls of active or inactive are those of the source. Calls follow the shape of the dose curve; as a rule, active = well fitted activation curve with a large enough effect; inconclusive = small, poorly fitted or top-dose-only effect; inactive = no such curve, though single readings can be large or run the other way.

assay: qHTS Assay for Rab9 Promoter Activators: Initial hit validation from the primary screen; conditions: Huh7 Rab9 promoter luciferase reporter, 24 h; series mostly up to 46.1 µM
How it was run: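 Luciferase signal, read 10 min after Amplite reagent, reports Rab9 promoter activation. Compounds in DMSO were applied for 24 h at 37C to Rab9-luciferase Huh7 cells, pre-incubated 2 h in reduced-serum medium with 10% FBS.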
Potency is read from the fitted curve at half-maximal effect.

SMILES | Potency
CCC(=O)NC(=S)Nc1ccc(N2CCOCC2)cc1 | 39700 nM (active)
CN(C)C(CNC(=O)CNC(=O)c1ccc2ccccc2c1)c1ccccc1 (stereo not given) | inactive
O=C(CSc1nnc(-c2ccccc2)o1)Nc1ccccc1F | 112 nM (active)
CCN(C(=O)COC(=O)c1ccc(C=O)cc1)c1c(N)n(Cc2ccccc2)c(=O)[nH]c1=O | inactive
CC(=O)NC(CCCN1C(=O)c2ccccc2C1=O)c1nnn(C)n1 (stereo not given) | inactive
CC(=O)c1cccc(NC(=O)N2CCOCC2)c1 | inactive
Cn1c(CCN2CCN(c3ccccc3)CC2)nc2cc(NC(=O)c3ccco3)ccc21 | inactive
CN(C)/C=N/c1c(C#N)cnn1-c1nc2ccccc2s1 | inactive
Cc1ccc(N(O)C(=O)NCCCCNC(=O)N(O)c2ccc(C)cc2)cc1 | 15800 nM (active)
O=C(COC(=O)c1ccc(-c2nnc(-c3ccccc3)o2)cc1)c1ccccc1 | 396 nM (active)
Cc1c(C(O)CN2CCN(Cc3ccc4c(c3)OCO4)CC2)c2ccccc2n1C (stereo not given) | inactive
Cc1ccc(C)c(Nc2cc(C)nc3ncnn23)c1 | inactive
O=C(CSc1nnc(-c2ccc([N+](=O)[O-])cc2)o1)Nc1ccccn1 | 560 nM (active)
COCCNC(=O)Cn1nc(-c2ccccc2)c2ccccc2c1=O | inactive
N#C/C(=N\Nc1ccc(Cl)cc1)C(=N)N1CCCCC1 | 223 nM (active)
CCOC(=O)c1ccc(NC(=O)Oc2cc(C)c(Cl)cc2C(C)C)cc1 | inactive
COc1cccc(C2Nc3ccccc3NC3=C2C(=O)CC(C)(C)C3)c1 (stereo not given) | inactive
CCCCc1cc(=O)oc2cc(OCC(=O)N3CCOCC3)ccc12 | inactive

SMILES | Potency
Cc1ccccc1NC(=O)Cc1nc(COC(=O)CC(C)c2ccccc2)cs1 (stereo not given) | inactive
Cc1ccccc1NC(=O)CSc1ccc(-c2cccnc2)nn1 | inactive
O=S(=O)(c1cccs1)N1CCN(c2ncccn2)CC1 | inactive
COc1ccc(-n2c(N)c(C(=O)NCc3ccco3)sc2=S)cc1 | inactive
O=CN1CCN(C(=O)c2ccccc2Cl)CC1 | inactive
CC1CN(C(=O)c2ccncc2)CC(C)O1 (stereo not given) | inactive
CCN(CC(=O)N(CC(C)C)c1c(N)n(CC(C)C)c(=O)[nH]c1=O)Cc1nc2ccccc2c(=O)[nH]1 | inactive
COc1ccccc1OCCCC(=O)NCc1ccco1 | inactive
CC(C)(C)C(=O)N/C(N)=N/c1nc2ccccc2o1 | 628 nM (active)
COC(=O)c1ccc(NC(=O)c2ccc3nc(C)sc3c2)cc1 | 560 nM (active)
O=C(NNC(=O)C1COc2ccccc2O1)c1ccccc1O (stereo not given) | inactive
O=C(CN1C(=O)COc2ccc(Cl)cc21)NCC1CCCO1 (stereo not given) | inactive
COCCn1c(SCc2ccc(C(=O)OC)o2)nc2cc(Cl)ccc2c1=O | inactive
Cc1ccc(C(=O)Nc2nnc(S(=O)(=O)N3CCOCC3)s2)cc1 | inactive
CCOC(=O)c1ccc(-c2nnc(-c3ccc(Cl)cc3Cl)o2)cc1 | 705 nM (active)
O=C(Nc1ccc(-c2nc3cccnc3s2)cc1)c1ccc(Cl)nc1 | 888 nM (active)
CCOc1cc(C2C(C#N)=C(N)Oc3n[nH]c(C)c32)ccc1OCCN1CCOCC1 (stereo not given) | inactive
